ChEMBL document CHEMBL1961873, “Compounds: GSK PKIS; Assays: Nanosyn kinase panel” (2012)

Legend:
[1] = target: CDK3/Cyclin E (Homo sapiens) (UniProt P24864+Q00526); details: at 1 µM;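 also: each figure is a mean percent inhibition of the CDK3/cyclin E complex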
[2] = target: Cyclin-dependent kinase 4 (Homo sapiens) (UniProt P11802); details: at 0.1 µM
[3] = target: Cyclin-dependent kinase 4 (Homo sapiens) (UniProt P11802); details: at 1 µM
[4] = target: Cyclin-dependent kinase 5 (Homo sapiens) (UniProt Q00535); details: at 0.1 µM
[5] = target: Cyclin-dependent kinase 5 (Homo sapiens) (UniProt Q00535); details: at 1 µM
[6] = target: Cyclin-dependent kinase 6 (Homo sapiens) (UniProt Q00534); details: at 0.1 µM
[7] = target: Cyclin-dependent kinase 6 (Homo sapiens) (UniProt Q00534); details: at 1 µM
[8] = target: Dual specificity protein kinase CLK2 (Homo sapiens) (UniProt P49760); details: at 0.1 µM
[9] = target: Dual specificity protein kinase CLK2 (Homo sapiens) (UniProt P49760); details: at 1 µM
[10] = target: Dual specificity protein kinase CLK3 (Homo sapiens) (UniProt P49761); details: at 0.1 µM
Dual specificity protein kinase CLK3 (Homo sapiens), sequence (P49761 whole entry, looked up): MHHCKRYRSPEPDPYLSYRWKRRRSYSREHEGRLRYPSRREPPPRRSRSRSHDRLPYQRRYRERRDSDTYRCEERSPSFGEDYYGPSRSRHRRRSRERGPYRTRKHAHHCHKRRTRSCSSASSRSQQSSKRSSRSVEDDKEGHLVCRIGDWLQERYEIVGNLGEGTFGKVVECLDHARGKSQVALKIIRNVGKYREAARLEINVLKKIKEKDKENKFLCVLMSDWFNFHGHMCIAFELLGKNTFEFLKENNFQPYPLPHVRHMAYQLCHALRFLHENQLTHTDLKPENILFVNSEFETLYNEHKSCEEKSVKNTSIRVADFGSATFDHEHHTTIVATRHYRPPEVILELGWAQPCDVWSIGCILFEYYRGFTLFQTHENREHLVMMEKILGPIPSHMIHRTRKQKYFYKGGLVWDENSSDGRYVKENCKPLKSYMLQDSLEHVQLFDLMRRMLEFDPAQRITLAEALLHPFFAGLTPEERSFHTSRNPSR

Cyclin-dependent kinase 6 (Homo sapiens), sequence (Q00534 whole entry): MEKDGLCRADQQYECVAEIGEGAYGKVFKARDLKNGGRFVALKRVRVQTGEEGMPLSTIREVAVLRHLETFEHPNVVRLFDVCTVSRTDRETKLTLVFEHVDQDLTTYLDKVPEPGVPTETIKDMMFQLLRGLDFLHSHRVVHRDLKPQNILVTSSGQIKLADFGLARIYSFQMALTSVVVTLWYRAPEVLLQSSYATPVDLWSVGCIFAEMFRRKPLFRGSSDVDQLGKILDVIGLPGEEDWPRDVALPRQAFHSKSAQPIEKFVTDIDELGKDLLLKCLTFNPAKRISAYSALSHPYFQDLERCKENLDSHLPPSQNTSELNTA
Dual specificity protein kinase CLK2 (Homo sapiens), sequence (P49760 whole entry, looked up): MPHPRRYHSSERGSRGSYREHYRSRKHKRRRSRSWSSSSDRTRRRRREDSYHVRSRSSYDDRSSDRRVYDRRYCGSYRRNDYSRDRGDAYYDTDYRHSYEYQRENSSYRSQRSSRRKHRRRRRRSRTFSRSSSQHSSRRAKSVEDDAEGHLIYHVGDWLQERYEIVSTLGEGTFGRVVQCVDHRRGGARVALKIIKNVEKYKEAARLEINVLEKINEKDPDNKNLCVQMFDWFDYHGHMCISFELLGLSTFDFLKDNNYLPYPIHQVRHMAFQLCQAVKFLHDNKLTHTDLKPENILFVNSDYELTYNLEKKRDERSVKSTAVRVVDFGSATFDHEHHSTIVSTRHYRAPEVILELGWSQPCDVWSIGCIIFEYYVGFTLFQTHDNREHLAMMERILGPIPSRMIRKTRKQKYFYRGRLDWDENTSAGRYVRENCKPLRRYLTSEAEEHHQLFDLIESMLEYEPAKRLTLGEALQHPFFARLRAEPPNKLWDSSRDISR
Cyclin-dependent kinase 5 (Homo sapiens), sequence (Q00535 whole entry, looked up): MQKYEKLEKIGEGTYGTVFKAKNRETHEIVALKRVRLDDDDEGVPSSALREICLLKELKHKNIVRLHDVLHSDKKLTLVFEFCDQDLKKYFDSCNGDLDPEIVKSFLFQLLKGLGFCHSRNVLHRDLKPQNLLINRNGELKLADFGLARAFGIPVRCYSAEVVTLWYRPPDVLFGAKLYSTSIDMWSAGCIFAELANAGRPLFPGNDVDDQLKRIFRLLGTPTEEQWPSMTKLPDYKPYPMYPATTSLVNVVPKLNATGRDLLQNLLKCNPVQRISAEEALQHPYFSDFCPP
CDK3/Cyclin E (Homo sapiens), sequence (P24864 whole entry, looked up): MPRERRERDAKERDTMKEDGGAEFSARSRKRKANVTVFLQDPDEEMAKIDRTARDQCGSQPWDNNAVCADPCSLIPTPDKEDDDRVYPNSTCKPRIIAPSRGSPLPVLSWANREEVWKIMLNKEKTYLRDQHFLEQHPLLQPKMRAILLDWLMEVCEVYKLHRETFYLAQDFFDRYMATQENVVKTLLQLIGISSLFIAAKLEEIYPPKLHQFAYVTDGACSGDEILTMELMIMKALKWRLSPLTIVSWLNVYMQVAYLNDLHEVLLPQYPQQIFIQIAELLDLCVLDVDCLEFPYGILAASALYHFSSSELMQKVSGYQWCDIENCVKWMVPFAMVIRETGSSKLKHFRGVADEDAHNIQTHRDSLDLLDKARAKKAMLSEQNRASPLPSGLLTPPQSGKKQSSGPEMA
CDK3/Cyclin E (Homo sapiens), sequence (Q00526 whole entry, looked up): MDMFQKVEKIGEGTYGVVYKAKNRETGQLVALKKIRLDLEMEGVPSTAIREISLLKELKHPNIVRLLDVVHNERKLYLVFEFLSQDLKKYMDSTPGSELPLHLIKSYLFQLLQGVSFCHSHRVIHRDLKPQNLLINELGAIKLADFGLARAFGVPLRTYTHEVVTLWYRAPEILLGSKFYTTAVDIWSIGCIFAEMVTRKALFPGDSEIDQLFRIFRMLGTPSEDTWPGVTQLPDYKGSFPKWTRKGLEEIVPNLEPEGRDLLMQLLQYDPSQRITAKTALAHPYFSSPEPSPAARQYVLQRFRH
Cyclin-dependent kinase 4 (Homo sapiens), sequence (P11802 whole entry): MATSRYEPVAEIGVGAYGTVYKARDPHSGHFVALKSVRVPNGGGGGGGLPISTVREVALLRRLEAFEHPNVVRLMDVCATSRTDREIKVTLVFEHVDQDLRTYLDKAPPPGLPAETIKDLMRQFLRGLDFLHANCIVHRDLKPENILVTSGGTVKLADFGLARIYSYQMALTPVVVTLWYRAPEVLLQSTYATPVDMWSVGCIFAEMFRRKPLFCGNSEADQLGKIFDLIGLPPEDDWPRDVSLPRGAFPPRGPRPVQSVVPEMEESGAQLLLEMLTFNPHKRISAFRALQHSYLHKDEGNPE

| SMILES | inhibition [1] | inhibition [2] | inhibition [3] | inhibition [4] | inhibition [5] | inhibition [6] | inhibition [7] | inhibition [8] | inhibition [9] | inhibition [10] |
| --- | --- | --- | --- | --- | --- | --- | --- | --- | --- | --- |
| COc1cc(/C=N/Nc2ncnc3[nH]ncc23)ccc1O | 6.95% | 2.99% | 5.18% | 2.93% | 16.3% | 10.4% | 15.9% | 2.37% | 28.6% | 2.85% |
| O=C(Nc1n[nH]c2cc(-c3ccc(F)cc3)ccc12)C1CC1 | 2.42% | 2.64% | 6.92% | 0.56% | 3.03% | -1.47% | 24.6% | 0.75% | 0.48% | 1.11% |
| CNC(=O)c1cc(-c2ccc(F)cc2)cc(-c2ccc(S(=O)(=O)N3CCCC3)cc2)c1N | -2.51% | 1.65% | 2.17% | 0.12% | 1.55% | -2.1% | -3.59% | 1.77% | 2.42% | 0.69% |
| COC(=O)Nc1nc2ccc(S(=O)(=O)c3ccc(NC(=O)Nc4cc(C(F)(F)F)ccc4F)cc3)cc2[nH]1 | -2.43% | 2.72% | 4.04% | 1.61% | 2.38% | 0.21% | 2.9% | 0.38% | 1.96% | 0.87% |
| N#Cc1c(NC(=O)c2ccc(F)cc2)sc2c1CCCC2 | -1.72% | 0.38% | 1.59% | 0.42% | 0.28% | -1.23% | -0.13% | -1% | 1.4% | 0.44% |
| c1cc(-c2cnn3nc(N4CCOCC4)ccc23)nc(NC2CC2)n1 | 17.4% | 15% | 57.8% | 2.71% | 23.3% | 11.8% | 30.7% | 9.32% | 52% | 1.88% |
| COc1cccc(-c2c[nH]c3c(N/N=C/c4ccncc4)ncnc23)c1 | 51.3% | 10.5% | 45.7% | 38.8% | 73.1% | 12.2% | 51.4% | 2.83% | 20.4% | 2.11% |
| CCn1c(-c2nonc2N)nc2ccccc21 | 1.41% | 1.45% | 3.08% | 0.59% | 1.17% | 1.48% | 1.55% | 2.35% | 4.78% | 1.2% |
| COc1ccc(-c2nn3ncccc3c2-c2ccnc(Nc3ccc4c(c3)OCCO4)n2)cc1 | -2.16% | -0.27% | 2.65% | -0.08% | 2.41% | -4.12% | -0.81% | 0.37% | 0.98% | -0.22% |
| CCc1nn2ncccc2c1-c1ccnc(NC2CC2)n1 | 2.56% | 5.47% | 17.6% | 0.79% | 6.84% | 0.16% | 10.1% | 0.1% | 3.21% | 0.31% |
| FC(F)(F)c1cccc(-c2nn3ncccc3c2-c2ccnc(Nc3ccc4c(c3)OCCO4)n2)c1 | -0.03% | 2.66% | 4.56% | 1.65% | 2.11% | -1.79% | 2.39% | 1.11% | 0.64% | 0.73% |
| COC(=O)Nc1nc2ccc(Oc3ccc(NC(=O)Nc4cccc(Cl)c4)cc3)cc2[nH]1 | -0.43% | 0.18% | 0.01% | 0.3% | -0.49% | -0.37% | 3.51% | -1.9% | -1.67% | 0.01% |
| Clc1ccc(-c2nn3ncccc3c2-c2ccnc(Nc3ccccc3)n2)cc1 | -0.36% | 1.45% | 2.58% | 0.66% | 1.41% | 1.16% | 4.53% | -0.96% | 1.58% | 1.63% |
| CN(C)CCOc1ccc(-c2nc(-c3ccncc3)c(-c3ccc4c(c3)CC/C4=N\O)[nH]2)cc1 | -2.98% | 2.94% | 6.21% | 2.41% | 5.88% | 7.36% | 9.02% | -1.13% | 2.18% | 1.97% |
| CCn1cc(-c2ccnc3[nH]ccc23)c(-c2cccc(NC(=O)Nc3ccc(OCc4ccccc4)cc3)c2)n1 | -2.23% | 1.32% | -0.47% | -0.05% | -0.93% | -2.8% | -4.5% | -0.56% | -2.09% | -0.94% |
| CCN(CC)S(=O)(=O)c1ccc(OC)c(Nc2ncc(-c3ccccc3)o2)c1 | -0.01% | 1.62% | 2.74% | 0.99% | 2.21% | 5.19% | 2.95% | 4.15% | 40.3% | 0.64% |
| CNC(=O)c1cncc(/C=C/c2ccccc2Cl)c1 | -0.07% | -1.43% | -0.33% | 0.19% | 2% | 2.81% | -1.1% | -0.38% | 0.35% | -0.85% |
| CS(=O)(=O)CCNCc1coc(-c2ccc3ncnc(Nc4ccc(OCc5ccccc5)cc4)c3c2)c1 | -1.98% | 1.27% | 3.49% | 0.65% | 2.1% | 0.39% | 3.6% | 3.24% | 1.86% | -0.2% |
| CC(C)COC(=O)c1ccc2c(c1)/C(=C/Nc1ccc(S(N)(=O)=O)cc1)C(=O)N2 | 90.8% | 24.7% | 66.7% | 49.8% | 79.6% | 21.5% | 68.6% | 19.2% | 72.2% | -0.32% |
| Cc1cccc2c1NC(=O)/C2=N\Nc1ccc(S(N)(=O)=O)cc1 | 2.03% | 3.28% | 5.14% | 0.68% | 2.95% | 5.03% | 10.7% | 1.48% | 2.98% | 1.44% |

| SMILES | inhibition [1] | inhibition [2] | inhibition [3] | inhibition [4] | inhibition [5] | inhibition [6] | inhibition [7] | inhibition [8] | inhibition [9] | inhibition [10] |
| --- | --- | --- | --- | --- | --- | --- | --- | --- | --- | --- |
| CCn1c(-c2nonc2N)nc2cnc(Oc3cccc(NC(=O)c4ccc(N(C)C)cc4)c3)cc21 | -1.3% | 1.81% | 1.34% | 0.66% | 1.93% | -1.64% | 1.62% | -0.04% | 1.15% | 0.38% |
| COc1cc2ncn(-c3cc(OCc4ccccc4C(F)(F)F)c(C(=O)N(C)C)s3)c2cc1OC | -0.96% | 1.04% | 1.39% | 0.01% | -0.22% | -1.98% | -0.75% | -0.32% | 2.04% | 0.46% |
| CC(=O)NCc1cccc(C#Cc2cncnc2Nc2ccc(OCc3cccc(F)c3)c(Cl)c2)c1 | -1.44% | 1.51% | 5.22% | 1.7% | 5.29% | -2.35% | 5.05% | 1% | -0.78% | 0.32% |
| CCn1c(-c2nonc2N)nc2c(C#CC(C)(C)O)ncc(OC3CCNCC3)c21 | -2.14% | 2.68% | 3.11% | 0.91% | 2.08% | -2.96% | -1.44% | 2.21% | 18% | 0.62% |
| c1ccc(COc2ccc(Nc3ncnc4ccc(-c5ccco5)cc34)cc2)cc1 | -1.75% | -0.08% | 2.95% | 0.18% | 1.53% | -2.29% | -1.6% | 0.31% | -0.79% | -0.79% |
| Cc1ccc(O)cc1Nc1ccnc2cc(-c3ccccn3)ccc12 | -0.7% | 3.48% | 4.45% | 0.73% | 1.9% | 1.92% | 4.31% | 1.89% | 3.5% | 2.09% |
| COc1cc2c(cc1Nc1nc(Nc3ccsc3C(N)=O)c3cc[nH]c3n1)N(C(=O)CN(C)C)CCC2(C)C | -1.09% | 5.42% | 8.61% | 6.36% | 7.33% | 1.59% | 9.92% | 29% | 79.5% | 2% |
| CCOc1ccc2c(-c3ccnc(Nc4cccc(C(F)(F)F)c4)n3)cnn2n1 | 1.6% | 1.35% | 2.43% | 0.66% | 3.67% | -0.78% | 1.85% | 24.2% | 94.3% | 0.68% |
| NS(=O)(=O)c1ccc(Nc2ncc(-c3ccccc3)o2)cc1 | 77.2% | 9.25% | 26.5% | 23.8% | 70.3% | 13.1% | 48.6% | 1.81% | 1.67% | 2.28% |
| CC(C)(CO)CNC(=O)c1ccc2c(c1)/C(=N/Nc1ccc(S(N)(=O)=O)cc1)C(=O)N2 | 88.5% | 13.6% | 54.6% | 40.6% | 75.1% | 9.84% | 59.1% | 11.8% | 61.9% | -0.48% |
| CCCN(CCS(C)(=O)=O)Cc1ccc(-c2ccc3ncnc(Nc4ccc(OCc5cccc(F)c5)c(Cl)c4)c3c2)o1 | -1.26% | 1.25% | 5.06% | 2.08% | 6.83% | 1.99% | 7% | 1.46% | 0.75% | 1.51% |
| COc1ccc(-c2oc3ncnc(N)c3c2-c2ccc(NC(=O)Nc3cc(C(F)(F)F)ccc3F)cc2)cc1 | 42.4% | 3.09% | 5.04% | 1.02% | 4.32% | 3.24% | 3.67% | 3.66% | 26.6% | 1.97% |
| CC1=C(C(=O)Nc2cc(Cl)c3[nH]ncc3c2)C(c2ccc(C(F)(F)F)cc2)CC(=O)N1 (stereo not given) | 0.3% | 2.42% | 3.48% | 0.48% | 1.62% | -4.7% | -0.24% | 1.17% | 4.84% | 1.15% |
| CCN1CCC(CC(=O)Nc2n[nH]c3nnc(-c4cccc(F)c4F)cc23)CC1 | 2.37% | 5.41% | 32.5% | 1.05% | 7.07% | -1.17% | 17.4% | 5.35% | 29.9% | -0.51% |
| COc1ccc(-c2cc3c(N)ncnc3o2)cc1 | 1.68% | 0.18% | 3.35% | 1.53% | 5.3% | -1.4% | 2.82% | 0.46% | 2.78% | 0.59% |
| Fc1ccc(-c2nn3ncccc3c2-c2ccnc(Nc3ccc4c(c3)OCCO4)n2)cc1 | -2.65% | 1.89% | 1.86% | 0.45% | 0.21% | -2.15% | 2.72% | 1.15% | 1.21% | 1.15% |
| Cc1cccc(Nc2ncc(-c3ccccc3)o2)c1 | 4.71% | 1.95% | 5.69% | 1.51% | 7.89% | -1.21% | 11.3% | 1.65% | 4.78% | 1.1% |
| COc1ccc2[nH]c3c4[nH]c5ccc(OC)cc5c4c4c(c3c2c1)C(=O)NC4=O | 6.02% | 2.56% | 7.55% | 1.11% | 2.57% | 2.91% | 3.6% | 5.12% | 20.3% | 2.17% |
| O=C(O[C@H]1CN[C@H](C#Cc2cc3ncnc(Nc4ccc(Cc5ccccc5)cc4)c3s2)C1)N1CCOCC1 | -1.05% | 0.77% | 1.9% | 0.05% | 1.12% | -3.24% | -1.41% | 0.36% | -0.46% | 0.27% |
